According to PubChem BioAssay (EPA / NIEHS):
Where “and” joins values, the source holds several entries; their conditions need not be identical. Equal values may be shown once. Some compounds were tested as several samples or in several runs, with calls that do not always agree. Calls of active or inactive are those of the source. How the source made its calls: active means hit-call score of the fitted dose curve at least 0.9, where 1 is the maximum; inactive means score below 0.9.

Legend:
[1] = ATG_GLI_CIS: Attagene CIS-FACTORIAL HepG2 Assay for human Zinc Finger Protein GLI1 (AID 2282945); details: HepG2, Attagene cis-factorial reporter mRNA, GLI element; actives raise or lower the signal
Outline: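 Bidirectional curve fits relative to DMSO, using reporter mRNA levels from RT-PCR plus capillary electrophoresis. Cells were HepG2 transiently carrying cis-regulated reporter constructs, harvested 24 h after dosing.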

[2] = target: Bile acid receptor (Homo sapiens) (UniProt Q96RI1); assay: ATG_IR1_CIS: Attagene CIS-FACTORIAL HepG2 Assay for human Nuclear Receptor Subfamily 1 Group H Member 4 (NR1H4), IR1 submotif (AID 2282946); details: IR1 reporter transcription, actives raise or lower the signal
Outline: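 Cells (human HepG2) carry transiently transfected cis-promoter reporter transcription units. Compounds are incubated 24 h, total RNA is reverse-transcribed and amplified, and labelled fragments are resolved by capillary electrophoresis. Curves use DMSO as baseline.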

[3] = ATG_GRE_CIS: Attagene CIS-FACTORIAL HepG2 Assay for human Glucocorticoid Response Elements (GRE) (AID 2282947); details: HepG2 GRE cis-reporter, Attagene multiplex mRNA; actives raise or lower the signal
Outline: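 Transient MRTU transfection of human HepG2 liver cells; cis-regulated reporters report endogenous factors. 24 h dosing → RNA isolation → RT-PCR → 6-FAM primer extension → HpaI cut → CE fragment analysis. Bidirectional fit, DMSO negative control.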

[4] = ATG_ISRE_CIS: Attagene CIS-FACTORIAL HepG2 Assay for human Interferon Regulatory Factor 1 (IRF1) binding to an Interferon-Stimulated Response Element (ISRE) (AID 2282948); details: HepG2 ISRE cis-reporter (Attagene), mRNA transcription readout; actives raise or lower the signal
Outline: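 Transiently transfected HepG2 cells carrying cis-element reporter units, dosed 24 hours. Reporter mRNA quantified by RT-PCR, fluorescent primer extension, HpaI digestion and capillary electrophoresis. Bidirectional fitting relative to DMSO.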

[5] = ATG_M_32_CIS: Attagene CIS-FACTORIAL HepG2 Assay for M32 Transcription Factor (Internal Marker) (AID 2282949); details: HepG2 Attagene cis-factorial M32 reporter, mRNA; actives raise or lower the signal;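 further: background control marker of the multiplexed CIS panel rather than a real target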
Outline: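 Fluorescent capillary electrophoresis peaks of HpaI-digested, FAM-labelled RT-PCR reporter products give the signal. Source: transiently transfected human liver HepG2 cells, 24 h after chemical dosing; bidirectional fitting against DMSO.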

[6] = ATG_M_06_CIS: Attagene CIS-FACTORIAL HepG2 Assay for M06 Transcription Factor (Internal Marker) (AID 2282950); details: HepG2 Attagene CIS-FACTORIAL M06 internal marker reporter; actives raise or lower the signal
Outline: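 Steps: transfect HepG2 with multiplexed cis-element reporter constructs; dose chemical 24 h; extract RNA with DNase treatment; reverse-transcribe, PCR-amplify, 6-FAM label, HpaI digest; separate fragments by capillary electrophoresis. Activity fitted both directions versus DMSO.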

[7] = target: Hepatocyte nuclear factor 6 (Homo sapiens) (UniProt Q9UBC0); assay: ATG_HNF6_CIS: Attagene CIS-FACTORIAL HepG2 Assay for human Hepatocyte Nuclear Factor 6 (HNF6) (AID 2282952); details: HepG2 Attagene cis-factorial HNF6 reporter transcription; actives raise or lower the signal
Outline: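 Reporter mRNA induction or loss in HepG2 after 24 h exposure; transient cis-MRTU transfection; fragments quantified by capillary electrophoresis; bidirectional analysis, DMSO as negative control.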

[8] = target: Heat shock factor protein 1 (Homo sapiens) (UniProt Q00613); assay: ATG_HSE_CIS: Attagene CIS-FACTORIAL HepG2 Assay for human Heat Shock Transcription Factor 1 (HSE) (AID 2282953); details: HepG2 HSE cis-reporter, Attagene RNA transcription; actives raise or lower the signal
Outline: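 Cells were transfected with cis-element-driven reporter constructs, dosed for 24 h, then total RNA was reverse-transcribed and reporter cDNA amplified, FAM-labelled and digested with HpaI. Fragments were resolved by capillary electrophoresis; gain or loss was fitted against DMSO.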

[9] = ATG_MRE_CIS: Attagene CIS-FACTORIAL HepG2 Assay for human Metal Responsive Element (MRE) (AID 2282954); details: HepG2 MRE cis-reporter transcription, Attagene multiplex; actives raise or lower the signal
Outline: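 Transient MRTU transfection of HepG2 (FuGene 6); 24 h dosing; total RNA → oligo(dT) RT, PCR, 6-FAM primer extension, HpaI cut, CE. Bidirectional fit vs DMSO.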

[10] = target: Paired box protein Pax-6 (Homo sapiens) (UniProt P26367); assay: ATG_Pax6_CIS: Attagene CIS-FACTORIAL HepG2 Assay for human Paired Box 6 (PAX6) (AID 2282956); details: HepG2 CIS-FACTORIAL PAX6 reporter transcription, RNA readout; actives raise or lower the signal
Outline: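 HepG2 cells transiently transfected with cis-promoter-driven multiplexed reporter units sensing endogenous transcription factor activity; 24 h chemical exposure. Reporter mRNA quantified by RT-PCR, 6-FAM labelling, HpaI digestion and capillary electrophoresis; bidirectional fit versus DMSO baseline.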

[11] = ATG_PXRE_CIS: Attagene CIS-FACTORIAL HepG2 Assay for human Pregnane X Receptor Element (PXRE) (AID 2282957); details: HepG2 Attagene CIS-FACTORIAL PXRE reporter, mRNA; actives raise or lower the signal
Outline: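 Transiently transfected HepG2 cells were dosed and incubated for 24 h. RNA was then isolated, DNase-treated, reverse-transcribed and reporter sequences amplified. Labeled, HpaI-digested fragments were quantified by capillary electrophoresis against DMSO.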

[12] = ATG_PPRE_CIS: Attagene CIS-FACTORIAL HepG2 Assay for human Peroxisome Proliferator-activated Response Element (PPRE) (AID 2282958); details: HepG2 PPRE cis-element reporter, Attagene transcription factor profiling; actives raise or lower the signal
Outline: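 PPRE activity in HepG2: transient cis-reporter transfection, 24 h compound incubation, reporter mRNA by RT-PCR and CE fluorescence; gain/loss fitted against DMSO.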

[13] = ATG_RORE_CIS: Attagene CIS-FACTORIAL HepG2 Assay for human RAR-related Orphan Receptor Element (RORE) (AID 2282959); details: HepG2 Attagene cis-factorial RORE reporter, mRNA; actives raise or lower the signal
Outline: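 A 24-hour exposure of transfected HepG2 hepatoma cells precedes RNA isolation and reporter RT-PCR. Labeled products are digested with HpaI and resolved by capillary electrophoresis, with gain or loss of signal scored relative to DMSO.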

[14] = ATG_Sox_CIS: Attagene CIS-FACTORIAL HepG2 Assay for human SRY-box transcription factor (SOX) (AID 2282960); details: HepG2 Attagene cis-factorial SOX reporter, mRNA; actives raise or lower the signal
Outline: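 HepG2, cis reporter units, 24 h exposure. Reporter mRNA: RT-PCR → FAM labelling → HpaI → CE fluorescence. Bidirectional fit vs DMSO.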

[15] = target: Transcription factor Sp1 (Homo sapiens) (UniProt P08047); assay: ATG_Sp1_CIS: Attagene CIS-FACTORIAL HepG2 Assay for human Specificity Protein 1 (Sp1) (AID 2282961); details: HepG2 Sp1 cis-reporter transcription, actives raise or lower the signal
Outline: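 Liver-derived HepG2 cells, cis-element reporter library, 24 h treatment; RNA isolated, cDNA amplified with reporter-specific primers, FAM-labeled fragments sized on capillary analyzer. DMSO baseline, bidirectional curve fit.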

[16] = ATG_SREBP_CIS: Attagene CIS-FACTORIAL HepG2 Assay for human Sterol Regulatory Element Binding (SREBP) (AID 2282962); details: HepG2 Attagene cis-factorial SREBP reporter, mRNA; actives raise or lower the signal
Outline: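 HepG2 cells transiently transfected with multiplexed cis-promoter reporter units sensing endogenous transcription factors; reporter mRNA measured 24 h after dosing by RT-PCR, 6-FAM labeling, HpaI digestion and capillary electrophoresis. Bidirectional fit versus DMSO.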

[17] = target: Signal transducer and activator of transcription 3 (Homo sapiens) (UniProt P40763); assay: ATG_STAT3_CIS: Attagene CIS-FACTORIAL HepG2 Assay for human Signal Transducer and Activator of Transcription 3 (STAT3) (AID 2282963); details: HepG2, Attagene cis-factorial STAT3 reporter transcription; actives raise or lower the signal
Outline: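 Endogenous STAT3-responsive cis-element activity was read in transiently transfected HepG2 cells after 24 h treatment. Reporter transcripts were quantified via RT-PCR and capillary electrophoresis, with DMSO as negative control and bidirectional curve fitting.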

[18] = ATG_TA_CIS: Attagene CIS-FACTORIAL HepG2 Assay for human TA Basal Promoter (AID 2282964); details: HepG2 Attagene CIS-factorial TA basal promoter reporter; actives raise or lower the signal
Outline: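 Steps: transfect HepG2 with MRTUs; dose 24 h; isolate RNA, DNase-treat, reverse-transcribe; PCR and FAM-label reporter cDNA; digest with HpaI 2h at 37 C; run capillary electrophoresis. Activity fitted both directions against DMSO.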

[19] = target: Hypoxia-inducible factor 1-alpha (Homo sapiens) (UniProt Q16665); assay: ATG_HIF1a_CIS: Attagene CIS-FACTORIAL HepG2 Assay for human Hypoxia Inducible Factor 1 (HIF1A) (AID 2282951); details: HepG2 Attagene cis-factorial HIF1a reporter transcription; actives raise or lower the signal
Outline: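 After 24 h chemical exposure of reporter-transfected HepG2 cells, reporter cDNA was PCR-amplified, labelled by 6-FAM primer extension (2 min 95 C, 20 s 68 C, 10 min 72 C), HpaI-cut (2 h, 37 C) and analysed by CE.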

[20] = ATG_PBREM_CIS: Attagene CIS-FACTORIAL HepG2 Assay for human Phenobarbital-responsive Enhancer Module (PBREM) (AID 2282955); details: HepG2 PBREM cis-reporter, Attagene multiplexed transcription; actives raise or lower the signal
Outline: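 Measures endogenous factor action on a phenobarbital-responsive enhancer module. HepG2 transiently carrying cis reporters, 24 h treatment, mRNA read-out by RT-PCR plus capillary electrophoresis.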

Measured: AC50

Chain of Paired box protein Pax-6 (Homo sapiens) (P26367 whole entry, looked up): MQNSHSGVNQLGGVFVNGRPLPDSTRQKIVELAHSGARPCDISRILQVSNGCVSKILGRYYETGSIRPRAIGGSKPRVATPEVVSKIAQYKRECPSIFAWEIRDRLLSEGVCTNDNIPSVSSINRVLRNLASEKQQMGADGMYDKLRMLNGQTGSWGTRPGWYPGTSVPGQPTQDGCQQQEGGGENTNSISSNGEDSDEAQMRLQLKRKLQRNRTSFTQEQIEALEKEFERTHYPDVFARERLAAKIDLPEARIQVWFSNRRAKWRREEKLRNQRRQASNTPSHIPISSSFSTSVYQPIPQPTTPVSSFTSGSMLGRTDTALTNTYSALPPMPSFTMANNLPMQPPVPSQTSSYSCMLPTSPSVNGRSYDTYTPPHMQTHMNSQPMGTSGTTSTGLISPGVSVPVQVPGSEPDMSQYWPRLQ
Chain of Heat shock factor protein 1 (Homo sapiens) (Q00613 whole entry, looked up, the tested form may be a part): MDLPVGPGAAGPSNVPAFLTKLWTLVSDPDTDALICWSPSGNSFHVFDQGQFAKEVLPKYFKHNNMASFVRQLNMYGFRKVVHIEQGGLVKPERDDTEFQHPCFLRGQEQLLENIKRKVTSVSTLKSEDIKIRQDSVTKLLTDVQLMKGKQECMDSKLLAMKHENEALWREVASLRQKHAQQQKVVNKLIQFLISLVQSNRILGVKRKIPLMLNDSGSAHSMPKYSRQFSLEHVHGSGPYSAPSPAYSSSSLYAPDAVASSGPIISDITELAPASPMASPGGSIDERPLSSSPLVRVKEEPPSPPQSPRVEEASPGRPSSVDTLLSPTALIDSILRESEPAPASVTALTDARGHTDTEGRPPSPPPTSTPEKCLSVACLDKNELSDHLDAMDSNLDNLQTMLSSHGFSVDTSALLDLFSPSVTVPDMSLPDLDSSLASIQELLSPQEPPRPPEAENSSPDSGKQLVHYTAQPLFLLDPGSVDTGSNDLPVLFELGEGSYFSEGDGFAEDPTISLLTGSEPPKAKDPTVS
Chain of Transcription factor Sp1 (Homo sapiens) (P08047 whole entry, looked up, the tested form may be a part): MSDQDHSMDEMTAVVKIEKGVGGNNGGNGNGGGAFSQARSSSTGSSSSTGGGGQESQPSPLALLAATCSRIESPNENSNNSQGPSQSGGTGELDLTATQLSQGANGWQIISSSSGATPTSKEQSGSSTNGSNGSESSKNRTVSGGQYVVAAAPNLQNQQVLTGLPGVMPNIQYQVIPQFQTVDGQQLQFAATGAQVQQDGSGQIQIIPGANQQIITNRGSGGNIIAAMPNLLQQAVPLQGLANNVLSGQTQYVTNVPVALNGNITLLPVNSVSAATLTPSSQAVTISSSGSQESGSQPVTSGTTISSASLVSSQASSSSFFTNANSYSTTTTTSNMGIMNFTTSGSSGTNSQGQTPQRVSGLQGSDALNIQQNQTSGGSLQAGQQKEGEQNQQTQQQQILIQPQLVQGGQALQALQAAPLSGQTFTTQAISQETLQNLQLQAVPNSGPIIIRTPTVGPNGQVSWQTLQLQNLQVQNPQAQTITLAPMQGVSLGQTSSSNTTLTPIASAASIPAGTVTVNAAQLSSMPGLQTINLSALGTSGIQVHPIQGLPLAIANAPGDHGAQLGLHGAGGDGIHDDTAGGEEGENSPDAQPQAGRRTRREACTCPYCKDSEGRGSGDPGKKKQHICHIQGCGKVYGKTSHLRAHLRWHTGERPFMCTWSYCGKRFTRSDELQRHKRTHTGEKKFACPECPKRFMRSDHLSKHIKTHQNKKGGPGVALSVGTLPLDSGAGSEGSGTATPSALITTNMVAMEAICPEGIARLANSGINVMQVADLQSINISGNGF
Chain of Hepatocyte nuclear factor 6 (Homo sapiens) (Q9UBC0 whole entry, looked up, the tested form may be a part): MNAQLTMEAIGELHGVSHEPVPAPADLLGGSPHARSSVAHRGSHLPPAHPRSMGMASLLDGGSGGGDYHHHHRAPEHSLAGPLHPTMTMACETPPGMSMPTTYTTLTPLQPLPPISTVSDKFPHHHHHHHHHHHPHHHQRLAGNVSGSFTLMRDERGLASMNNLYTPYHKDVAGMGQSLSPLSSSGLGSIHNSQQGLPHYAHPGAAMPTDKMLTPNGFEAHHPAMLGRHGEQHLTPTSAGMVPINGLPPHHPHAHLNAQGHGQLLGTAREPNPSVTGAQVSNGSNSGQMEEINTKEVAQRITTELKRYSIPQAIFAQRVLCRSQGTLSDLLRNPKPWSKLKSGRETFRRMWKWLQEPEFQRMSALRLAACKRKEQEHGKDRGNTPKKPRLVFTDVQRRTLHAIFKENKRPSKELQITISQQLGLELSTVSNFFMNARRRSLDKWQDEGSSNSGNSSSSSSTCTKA
Chain of Bile acid receptor (Homo sapiens) (Q96RI1 whole entry, looked up, the tested form may be a part): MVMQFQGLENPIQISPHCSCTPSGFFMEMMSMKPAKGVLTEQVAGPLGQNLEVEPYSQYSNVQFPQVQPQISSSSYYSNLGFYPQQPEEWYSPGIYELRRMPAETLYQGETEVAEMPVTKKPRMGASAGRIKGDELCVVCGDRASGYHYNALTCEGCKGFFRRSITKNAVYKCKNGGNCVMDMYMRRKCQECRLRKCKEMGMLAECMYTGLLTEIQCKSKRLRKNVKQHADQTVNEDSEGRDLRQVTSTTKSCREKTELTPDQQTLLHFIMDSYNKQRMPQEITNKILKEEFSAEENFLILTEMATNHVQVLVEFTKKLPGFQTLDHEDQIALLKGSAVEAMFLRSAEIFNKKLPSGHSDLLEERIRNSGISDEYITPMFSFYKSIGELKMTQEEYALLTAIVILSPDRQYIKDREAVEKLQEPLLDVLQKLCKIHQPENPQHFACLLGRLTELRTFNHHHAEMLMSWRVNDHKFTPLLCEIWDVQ
Chain of Signal transducer and activator of transcription 3 (Homo sapiens) (P40763 whole entry, looked up): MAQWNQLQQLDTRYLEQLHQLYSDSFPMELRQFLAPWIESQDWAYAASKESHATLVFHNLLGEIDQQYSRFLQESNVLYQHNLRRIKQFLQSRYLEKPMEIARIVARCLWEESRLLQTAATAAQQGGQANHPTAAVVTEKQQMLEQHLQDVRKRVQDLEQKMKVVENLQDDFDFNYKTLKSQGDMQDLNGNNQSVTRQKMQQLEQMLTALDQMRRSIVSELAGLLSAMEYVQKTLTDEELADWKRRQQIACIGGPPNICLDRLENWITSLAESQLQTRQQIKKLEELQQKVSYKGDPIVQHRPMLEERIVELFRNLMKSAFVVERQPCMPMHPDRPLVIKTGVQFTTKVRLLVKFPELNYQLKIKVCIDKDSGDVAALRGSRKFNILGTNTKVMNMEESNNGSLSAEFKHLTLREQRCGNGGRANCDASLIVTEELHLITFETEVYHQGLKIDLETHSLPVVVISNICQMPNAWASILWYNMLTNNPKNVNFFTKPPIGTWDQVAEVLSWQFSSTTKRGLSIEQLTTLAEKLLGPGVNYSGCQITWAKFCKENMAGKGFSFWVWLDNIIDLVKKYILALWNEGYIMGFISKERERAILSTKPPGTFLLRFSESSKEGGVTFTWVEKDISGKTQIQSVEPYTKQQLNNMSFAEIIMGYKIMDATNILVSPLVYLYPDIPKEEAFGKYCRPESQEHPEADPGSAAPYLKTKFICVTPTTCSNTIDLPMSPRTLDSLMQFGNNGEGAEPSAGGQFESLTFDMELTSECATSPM
Chain of Hypoxia-inducible factor 1-alpha (Homo sapiens) (Q16665 whole entry, looked up): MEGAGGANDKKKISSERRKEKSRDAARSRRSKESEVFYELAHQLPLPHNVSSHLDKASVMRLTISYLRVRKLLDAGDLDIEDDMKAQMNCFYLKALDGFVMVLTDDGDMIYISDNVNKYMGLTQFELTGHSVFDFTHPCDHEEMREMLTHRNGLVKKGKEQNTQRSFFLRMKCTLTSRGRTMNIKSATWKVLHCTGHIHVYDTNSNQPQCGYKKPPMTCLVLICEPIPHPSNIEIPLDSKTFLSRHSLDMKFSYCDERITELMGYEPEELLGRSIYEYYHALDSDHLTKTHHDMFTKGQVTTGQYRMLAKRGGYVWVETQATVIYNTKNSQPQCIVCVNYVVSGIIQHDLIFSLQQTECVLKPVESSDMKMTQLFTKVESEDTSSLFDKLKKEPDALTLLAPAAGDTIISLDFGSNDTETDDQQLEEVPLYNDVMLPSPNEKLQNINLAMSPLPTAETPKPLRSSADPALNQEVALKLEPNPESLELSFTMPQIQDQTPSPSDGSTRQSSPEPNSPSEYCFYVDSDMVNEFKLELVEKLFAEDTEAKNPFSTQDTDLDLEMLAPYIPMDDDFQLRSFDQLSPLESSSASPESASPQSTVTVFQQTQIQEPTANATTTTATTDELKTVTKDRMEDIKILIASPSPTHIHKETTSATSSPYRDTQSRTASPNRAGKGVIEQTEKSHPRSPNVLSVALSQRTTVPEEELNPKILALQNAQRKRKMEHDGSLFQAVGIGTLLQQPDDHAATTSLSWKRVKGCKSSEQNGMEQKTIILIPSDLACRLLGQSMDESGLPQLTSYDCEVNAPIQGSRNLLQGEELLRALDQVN

Nc1cccc2c(N)cccc12
inactive: [1] | [2] | [3] | [4] | [5] | [6] | [7] | [8] | [9] | [10] | [11] | [12] | [13] | [14] | [15] | [16] | [17] | [18]

CC(C)(C)c1ccc(O)c(C(C)(C)C)c1
inactive: [1] | [3] | [4] | [5] | [6] | [7] | [8] | [9] | [10] | [13] | [14] | [15] | [16] | [17] | [18]
active: [2] 5.79 µM | [11] 7.21 µM

CCCCC(CC)COC(=O)CCCCC(=O)OCC(CC)CCCC (stereo not drawn)
inactive: [1] | [2] | [3] | [4] | [6] | [19] | [7] | [8] | [9] | [20] | [10] | [11] | [12] | [13] | [14] | [15] | [16] | [17] | [18]

C=C(C)C(=O)OCCC(F)(F)C(F)(F)C(F)(F)C(F)(F)C(F)(F)C(F)(F)F
inactive: [1] | [2] | [3] | [4] | [5] | [6] | [7] | [8] | [9] | [10] | [11] | [13] | [14] | [15] | [16] | [17] | [18]

CCCCCCCCCCCCN1CCCC1=O
inactive: [1] | [2] | [3] | [4] | [5] | [6] | [19] | [7] | [8] | [9] | [20] | [10] | [12] | [13] | [14] | [15] | [16] | [17] | [18]
active: [11] 4.43 µM

CC[C@H](c1ccc(O)cc1)[C@@H](CC)c1ccc(O)cc1
inactive: [1] | [2] | [3] | [4] | [5] | [6] | [7] | [8] | [9] | [20] | [10] | [12] | [13] | [14] | [15] | [16] | [17] | [18]
active: [2] 11.1 µM | [4] 11.1 µM and 17.2 µM | [9] 11.1 µM | [11] 3.02 µM [middle of 4 runs]
